# Data reported in PubChem BioAssay (NCI).
# This is part of a sample that, as a whole, favours compounds with a hit. Of some 83,000 tested, about 20% had one in any assay.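 Values shown are percent growth following 48 h exposure of cells in 96-well plates to a single concentration of compound; below 10 was considered active.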 A number with no mark means an inactive call. The source made the active and inactive calls.
# System: HL-60(TB) leukemia
# Experiment: NCI-60 one-dose screen, 48 h (100 = growth as untreated, 0 = no growth, -100 = all killed)
# Details: 10 µM unless noted
row,SMILES,growth
1,O=[N+]([O-])c1ccc(-c2noc(-c3cccs3)n2)cc1,70.1%
2,Nc1nnc(C(=O)c2cnc3n(c2=O)CCCCC3)s1,110%
3,CCOC(=O)CSc1c([N+](=O)[O-])ncn1C,91.4%
4,O=S(=O)(NCCNc1nccc(-c2c(-c3cccc(O)c3)nc3occn23)n1)c1ccc(C(F)(F)F)cc1,79.1%
5,COc1cccc(C2CC(=O)Nc3cc4c(cc32)OCO4)c1OC (stereo not drawn),93.7%
6,CC1(C)CC[C@]2(CO)CC[C@]3(C)[C@](O)([C@H](O)C[C@@H]4[C@@]5(C)CCCNC(C)(C)[C@@H]5CC[C@]43C)[C@@H]2C1,71%
7,CCN(CC)CCN1CNC(=S)NC1,78.8%
8,O=C1NC(=O)C(=Cc2cn(Cc3cn(Cc4ccc(Cl)cc4Cl)nn3)c3ccccc23)C(=O)N1,73.8%
9,COc1ccc(C(=O)OC2C(OC3C(O)COC(O[C@H]4C[C@H]5[C@@H]6CC=C7C[C@@H](O)CC[C@]7(C)[C@H]6CC[C@]5(C)[C@H]4[C@H](C)C(=O)CCC(C)C)C3OC(=O)C(C)C)OCC(O)C2O)cc1 (stereo partly drawn),-17% (active)
10,Cc1nc(/N=C(\N)NC(=O)Nc2cccc(Cl)c2)sc1C,42.8%
11,Oc1[nH]c2ccc(Cl)cc2c1/C=c1/ccc2c(c1)N=C(c1ccc(C(F)(F)F)cc1)N=2,75.1%
12,Oc1cccnc1CN1CCCC1,100%
13,c1ccc2[nH]c(-c3ccc(Nc4nc(N5CCCCC5)nc(N5CCOCC5)n4)cc3)nc2c1,-22.7% (active)
14,COc1cc2nccc(Oc3ccc(NC(=O)C4(C(=O)Nc5ccc(F)cc5)CC4)cc3)c2cc1O,54.5%
15,CC(C)(C)OC(=O)CN1CCc2c(sc3ncnc(N/N=C/c4ccccc4Br)c23)C1,92.1%
16,C=CC1=C(C(=O)O)N2C(=O)[C@@H](NC(=O)/C(=N\O)c3csc(N)n3)[C@H]2SC1 (stereo in doubt),118%
17,CC(=O)Nc1ccc(C(=O)CCl)cc1,-19.4% (active)
18,C#C[C@]1(O)CC[C@H]2[C@@H]3CC=C4c5sc(-c6cccc(Br)c6)nc5CC[C@]4(C)[C@H]3CC[C@@]21C,77.9%
19,O=C1CC(c2ccc3c(c2)OCO3)Nc2ccccc21 (stereo not drawn),0.897% (active)
20,CCCn1c(N)c(C(=O)CNc2ccc(I)cc2)c(=O)[nH]c1=O,-5.9% (active)
21,O=C(N/N=C/c1ccccc1Cl)c1ccccc1Nc1ccnc(C(F)(F)F)c1,-20.1% (active)
22,COc1cc2c(cc1OCCCCCn1c(-c3ccc(OCc4ccccc4)cc3)nc3cc(N4CCOCC4)ccc31)N=C[C@@H]1CCCN1C2=O,12.7%
23,Clc1ccc(-n2ncc3c(NCCCN4CCOCC4)ncnc32)cc1,86%
24,O=C(CCCl)OCCOc1ccccc1,101%
25,Cc1ccnc2c1ccc1c(C)ccnc12,-5.64% (active)
26,COc1cc(NC(=O)c2cc(OC)c3ccn(C)c3c2)cc2c1C[C@]1(C)CC[C@@H](O)C(C)(C)[C@H]1O2,31.5%
27,CN(C)C(=S)N/N=C\C=N/NC(=S)N(C)C,-23% (active)
28,COc1ccc(/C=C\c2cc(OC)c(OC)c(OC)c2)cc1OCC(=O)Nc1ccc2nc(C)sc2c1,-5.19% (active)
